Drawing on PubChem BioAssay (Tox21), this text covers outcome and Potency for five compounds.

Results filed as inconclusive are left out. Active and inactive are the calls of the source. Unless noted, calls come from the whole dose curve; as a rule, active = well fitted curve in the direction sought with a large enough effect in the repeat runs; inconclusive = weak or mixed curves; inactive = no such curve, though single readings can be large; an effect the other way counts as inactive or inconclusive.

Assay [1] in a line: qHTS assay for small molecules that induce genotoxicity in human embryonic kidney cells expressing luciferase-tagged ATAD5 (AID 651632). Note: nearly all actives have a fitted effect of over 15% in size. A digest of the protocol: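 Luminescent reporter readout, HEK293T ATAD5-luc line: 16 hr drug exposure (37C, 5% CO2) followed by Amplite, 30 min RT.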
On the technique in general: Quantitative high-throughput screening tests each substance at several concentrations.

A short description of assay [2]: qHTS assay for small molecule agonists of the p53 signaling pathway - cell viability (AID 651633; calls by dose curve; note: potency is the fitted concentration of half-maximal effect; nearly all actives have a fitted effect of over 30% in size). The gist of the method:
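p53RE-bla cells, seeded at 4,000 per well and rested 5 h at 37 C/5% CO2, received compounds in DMSO for 16 h at 37 C. CellTiter-Glo was then added, and luminescence was read after 30 min at room temperature to gauge cytotoxicity.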

Assay [3] can be described thus: qHTS assay for small molecules that induce genotoxicity in human embryonic kidney cells expressing luciferase-tagged ATAD5 - cell viability (AID 651634; calls by dose curve; note: potency is the fitted concentration of half-maximal effect; nearly all actives have a fitted effect of over 25% in size). The gist of the method: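 Viability read: CellTiter-Fluor fluorescence, 30 min at 37C. Cells: HEK293T, luciferase-tagged ATAD5. Exposure: 15.5 hr, 37C, 5% CO2, compound or DMSO vehicle.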
Assay [4] can be described thus: qHTS assay for small molecule disruptors of the mitochondrial membrane potential - cell viability (AID 720634; calls by dose curve;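 note: human HepG2 liver cancer cells; series mostly up to about 83 µM; nearly all actives have a fitted effect of over 20% in size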). A digest of the protocol: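 HepG2, 1 hr compound, 37 C. ATP luminescence via CellTiter-Glo, 30 min RT, same well as m-MPI.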
A short description of assay [5]: qHTS assay for small molecule disruptors of the mitochondrial membrane potential (AID 720635). Note: potency is the fitted concentration of half-maximal effect. The gist of the method: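 HepG2 cells (2,000/well) attached overnight at 37C, then took compound for 1 hr at 37C, 5% CO2. Mito-MPS dye was added for 30 min; fluorescence was read at 490/535 nm (monomers) and 540/590 nm (aggregates).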
Assay [6] can be described thus: qHTS assay to test for compound auto fluorescence at 590 nm (red) in HepG2 cells (AID 720674). A digest of the protocol: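 Compound auto-fluorescence is scored relative to Rose Bengal sodium, measured at 540/590 nm in live HepG2 cultures after 1 hr compound contact (37 C, 5% CO2).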
Assay [7] can be described thus: qHTS assay to test for compound auto fluorescence at 535 nm (green) in HepG2 cells (AID 720675).
Assay [8] in a line: qHTS assay to test for compound auto fluorescence at 460 nm (blue) in HEK293 cells (AID 720678). The gist of the method:
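After cell attachment (4-5 hr, 37C), compounds were pinned onto HEK293 monolayers in 10% dialyzed FBS medium. The blue channel (405/460 nm) was read following overnight culture. Equivalency was calculated against triamterene.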

Assay [9] can be described thus: qHTS assay to test for compound auto fluorescence at 590 nm (red) in HEK293 cells (AID 720679). The gist of the method: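 Plates of HEK293 cells (10% dialyzed FBS) are treated with 23 nL compound or DMSO vehicle after a 4-5 hr attachment period, incubated overnight at 37C, and read for red fluorescence at 540/590nm.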
The nature of assay [10]: qHTS assay to test for compound auto fluorescence at 535 nm (green) in HEK293 cells (AID 720680).
Assay [11] can be described thus: qHTS assay to test for compound auto fluorescence at 590 nm (red) in HEK293 cell free culture (AID 720683). The gist of the method: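 Tox21 10K library compounds were pinned into cell-free DMEM with 10% FBS and fluorescence was read at excitation 540 nm. Activity is expressed as Rose Bengal sodium equivalency.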
Assay [12] is described as follows: qHTS assay to test for compound auto fluorescence at 590 nm (red) in HepG2 cell free culture (AID 720684). A digest of the protocol:
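Red fluorescence (540 nm excitation, 590 nm emission) was measured after compound transfer into cell-free MEM supplemented with 10% FBS. Values are equivalencies against Rose Bengal sodium.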

Assay [13] can be described thus: qHTS assay to test for compound auto fluorescence at 460 nm (blue) in HepG2 cell free culture (AID 720685). The gist of the method: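 Compound (23 nL) or DMSO pinned into cell-free MEM with 10% FBS; blue fluorescence read at 405/460 nm excitation/emission, expressed as auto-fluorescence equivalency to triamterene.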
Assay [14] is described as follows: qHTS assay to test for compound auto fluorescence at 535 nm (green) in HepG2 cell free culture (AID 720686).
Assay [15] is described as follows: qHTS assay to test for compound auto fluorescence at 460 nm (blue) in HepG2 cells (AID 720687). A digest of the protocol: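 Cells (2,000/well in MEM with 10% FBS) attached overnight at 37 C, then were exposed to compound or DMSO for 1 hr at 37 C, 5% CO2. Fluorescence read at Ex/Em 405/460 nm, expressed as triamterene-equivalent signal.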
Assay [16] in a line: qHTS assay to identify small molecule antagonists of the glucocorticoid receptor (GR) signaling pathway - cell viability counter screen (AID 720693). Note: potency is the fitted concentration of half-maximal effect; nearly all actives have a fitted effect of over 55% in size.
Assay [17] is described as follows: qHTS assay for identifying genotoxic compounds that show differential cytotoxicity against isogenic chicken DT40 cell lines with known DNA damage response pathways - wild type cell line (AID 743012). Note: potency is the fitted concentration of half-maximal effect; nearly all actives have a fitted effect of over 60% in size. A digest of the protocol:
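First, wild type DT40 cells were plated at 300 per well and equilibrated about 0.5 h at 37 C/5% CO2. Next, compounds in DMSO were added and exposure lasted 40 h. Finally, CellTiter-Glo was added for 30 min at room temperature and luminescence recorded.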

A short description of assay [18]: qHTS assay for identifying genotoxic compounds that show differential cytotoxicity against isogenic chicken DT40 cell lines with known DNA damage response pathways - Rev3 mutant cell line (AID 743014). Note: potency is the fitted concentration of half-maximal effect; nearly all actives have a fitted effect of over 55% in size.
Assay [19] is described as follows: qHTS assay for identifying genotoxic compounds that show differential cytotoxicity against isogenic chicken DT40 cell lines with known DNA damage response pathways - Rad54/Ku70 mutant cell line (AID 743015). Note: potency is the fitted concentration of half-maximal effect; nearly all actives have a fitted effect of over 60% in size.
Assay [20] in a line: qHTS assay to identify small molecule antagonists of the androgen receptor (AR) signaling pathway - cell viability counter screen (AID 743033; note: potency is the fitted concentration of half-maximal effect; nearly all actives have a fitted effect of over 45% in size).
Assay [21] has as its target Androgen receptor (Homo sapiens) (UniProt P10275). In words: qHTS assay to identify small molecule antagonists of the androgen receptor (AR) signaling pathway (AID 743035; active = well fitted inhibition curve with a large enough effect in the signal ratio in the repeat runs, not every such curve was filed as active; the % refers to the signal ratio; note: potency is the fitted concentration of half-maximal effect). The gist of the method: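 Beta-lactamase FRET read (2 h RT incubation with LiveBLAzer B/G) following 16 h of compound plus R1881 treatment of AR-UAS-bla HEK293 cells, which had been pre-incubated 4 h at 37C.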

A short description of assay [22]: qHTS assay to identify small molecule antagonists of the thyroid receptor (TR) signaling pathway - cell viability counter screen (AID 743064). Note: nearly all actives have a fitted effect of over 50% in size. A digest of the protocol:
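Fluorescence from CellTiter-Fluor, added after 23.5 h exposure at 37 °C, reported viability of GH3.TRE-Luc cells co-treated with compound and 1 nM T3. Measured in the same wells as the luciferase TR readout.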

A short description of assay [23]: qHTS assay to identify small molecule antagonists of the thyroid receptor (TR) signaling pathway (AID 743065). Note: series mostly up to about 70 µM; nearly all actives have a fitted effect of over 55% in size. The gist of the method: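 GH3.TRE-Luc rat pituitary cells carrying two TR response elements driving luciferase were plated for 4 h, given compound plus 1 nM T3 (final), and incubated 23.5 h at 37 C. ONE-Glo luminescence measured reporter inhibition; CellTiter-Fluor fluorescence tracked cytotoxicity.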

Assay [24] relates to thyroid hormone receptor (rat, GH3 cells). Kind of assay: qHTS assay to identify small molecule agonists of the thyroid receptor (TR) signaling pathway (AID 743066; calls by dose curve).
The nature of assay [25]: qHTS assay to identify small molecule antagonists of the estrogen receptor alpha (ER-alpha) signaling pathway - cell viability counter screen (AID 743074; calls by dose curve;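 note: HEK293 cells carrying ER-alpha-UAS-bla reporter stimulated with 17beta-estradiol; potency is the fitted concentration of half-maximal effect; nearly all actives have a fitted effect of over 45% in size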).
Assay [26] concerns the target Estrogen receptor (Homo sapiens) (UniProt P03372). Kind of assay: qHTS assay to identify small molecule agonists of the estrogen receptor alpha (ER-alpha) signaling pathway (AID 743075; calls by dose curve;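 note: HEK293 GripTite cells with ER-alpha and UAS-driven beta-lactamase reporter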).
A short description of assay [27]: qHTS assay to identify small molecule antagonists of the estrogen receptor alpha (ER-alpha) signaling pathway using the BG1 cell line - cell viability counter screen (AID 743081).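 Note: compound given together with 17beta-estradiol as the ER stimulus; series mostly up to about 70 µM; nearly all actives have a fitted effect of over 45% in size.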
Assay [28] addresses Aromatase (Homo sapiens) (UniProt P11511). In words: qHTS assay to identify aromatase inhibitors (AID 743083). Note: series mostly up to about 70 µM; nearly all actives have a fitted effect of over 55% in size.
Assay [29] can be described thus: qHTS assay to identify aromatase inhibitors - cell viability counter screen (AID 743084).
The nature of assay [30]: qHTS assay to identify small molecule that activate the aryl hydrocarbon receptor (AhR) signaling pathway - cell viability counter screen (AID 743086).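 Note: HepG2 liver cells carrying the AhR DRE luciferase reporter; series mostly up to about 70 µM; nearly all actives have a fitted effect of over 45% in size.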 A digest of the protocol:
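HepG2-AhR-luc (HG2L7.5c1) cells, 4000/well, were preincubated 5 h at 37C, exposed to compound in qHTS format for 24 hr at 37C, then given CellTiter-Fluor for 30 min; viability was read as fluorescence in the reporter wells.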

For assay [31], the target named is Acetylcholinesterase (Homo sapiens) (UniProt P22303). Kind of assay: Acetylcholinesterase (AChE) small molecule antagonists: enzyme-based qHTS assay with human liver microsomes (AID 1347399; calls by dose curve; note: nearly all actives have a fitted effect of over 60% in size). To be noted: Potency: qHTS inhibition; outcome: qHTS inhibition. A digest of the protocol: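 Recombinant human AChE (50 mU/mL in the enzyme mix) and human liver microsomes (0.25 mg/mL final) were preincubated with compound and NADPH (0.25 mg/mL final) for 30 min at 37 C. Acetylthiocholine/DTNB was then added; thiocholine was read colorimetrically after 10 min at room temperature.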
Acetylcholinesterase (Homo sapiens), sequence (P22303 whole entry, looked up): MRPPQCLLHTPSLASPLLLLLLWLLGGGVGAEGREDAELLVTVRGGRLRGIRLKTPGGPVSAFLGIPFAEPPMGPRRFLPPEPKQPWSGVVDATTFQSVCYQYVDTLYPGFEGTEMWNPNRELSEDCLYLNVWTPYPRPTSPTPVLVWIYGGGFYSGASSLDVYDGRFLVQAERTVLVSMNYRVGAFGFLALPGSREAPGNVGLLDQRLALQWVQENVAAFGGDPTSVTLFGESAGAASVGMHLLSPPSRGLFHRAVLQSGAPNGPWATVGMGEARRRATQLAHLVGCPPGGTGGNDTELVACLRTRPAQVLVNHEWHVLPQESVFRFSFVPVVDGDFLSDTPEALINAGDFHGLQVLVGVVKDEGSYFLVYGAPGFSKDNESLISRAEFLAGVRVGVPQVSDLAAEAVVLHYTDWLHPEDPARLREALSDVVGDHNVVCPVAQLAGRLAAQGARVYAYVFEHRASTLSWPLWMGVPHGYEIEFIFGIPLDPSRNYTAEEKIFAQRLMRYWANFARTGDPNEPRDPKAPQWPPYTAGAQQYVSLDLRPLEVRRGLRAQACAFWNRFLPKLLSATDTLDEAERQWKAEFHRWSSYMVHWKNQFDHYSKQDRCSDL

Assay [32] has the same target. Kind of assay: Acetylcholinesterase (AChE) small molecule antagonists: fluorescence cell-based qHTS assay (AID 1347398; calls by dose curve; note: potency is the fitted concentration of half-maximal effect; nearly all actives have a fitted effect of over 50% in size). To be noted: Potency: AChE activity; outcome: AChE activity. The gist of the method: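 Human SH-SY5Y cells were plated overnight at 37 C, exposed to compound for 30 min at 37 C, 5% CO2, then given acetylthiocholine plus Thiolite Green for 40 min at room temperature; thiocholine fluorescence (Ex/Em 490/520 nm) reports endogenous AChE activity.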

Androgen receptor (Homo sapiens), sequence (P10275 whole entry, looked up): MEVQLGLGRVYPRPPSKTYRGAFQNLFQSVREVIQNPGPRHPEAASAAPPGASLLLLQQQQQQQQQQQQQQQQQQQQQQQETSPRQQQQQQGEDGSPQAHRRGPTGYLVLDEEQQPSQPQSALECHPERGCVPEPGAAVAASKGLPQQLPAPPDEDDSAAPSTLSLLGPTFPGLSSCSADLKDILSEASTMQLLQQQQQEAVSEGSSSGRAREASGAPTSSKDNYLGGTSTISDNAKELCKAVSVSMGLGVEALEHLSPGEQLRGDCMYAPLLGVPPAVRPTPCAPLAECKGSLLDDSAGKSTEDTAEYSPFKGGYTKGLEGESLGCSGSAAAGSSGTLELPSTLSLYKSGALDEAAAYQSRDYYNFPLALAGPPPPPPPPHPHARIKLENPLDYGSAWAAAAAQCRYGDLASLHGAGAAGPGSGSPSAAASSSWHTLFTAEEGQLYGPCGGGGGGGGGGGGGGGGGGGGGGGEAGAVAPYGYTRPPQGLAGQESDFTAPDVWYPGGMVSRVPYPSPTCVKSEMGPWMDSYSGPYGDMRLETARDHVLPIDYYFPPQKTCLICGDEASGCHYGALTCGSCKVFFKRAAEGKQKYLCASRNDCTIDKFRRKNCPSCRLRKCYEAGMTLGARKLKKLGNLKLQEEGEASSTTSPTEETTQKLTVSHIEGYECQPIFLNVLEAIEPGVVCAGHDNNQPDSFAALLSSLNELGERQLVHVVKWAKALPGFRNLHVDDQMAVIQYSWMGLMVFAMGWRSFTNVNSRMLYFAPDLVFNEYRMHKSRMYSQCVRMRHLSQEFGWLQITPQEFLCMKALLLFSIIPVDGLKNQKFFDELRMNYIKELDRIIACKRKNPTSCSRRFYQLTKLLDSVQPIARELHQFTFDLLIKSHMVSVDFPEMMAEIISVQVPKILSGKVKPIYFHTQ
Aromatase (Homo sapiens), sequence (P11511 whole entry, looked up): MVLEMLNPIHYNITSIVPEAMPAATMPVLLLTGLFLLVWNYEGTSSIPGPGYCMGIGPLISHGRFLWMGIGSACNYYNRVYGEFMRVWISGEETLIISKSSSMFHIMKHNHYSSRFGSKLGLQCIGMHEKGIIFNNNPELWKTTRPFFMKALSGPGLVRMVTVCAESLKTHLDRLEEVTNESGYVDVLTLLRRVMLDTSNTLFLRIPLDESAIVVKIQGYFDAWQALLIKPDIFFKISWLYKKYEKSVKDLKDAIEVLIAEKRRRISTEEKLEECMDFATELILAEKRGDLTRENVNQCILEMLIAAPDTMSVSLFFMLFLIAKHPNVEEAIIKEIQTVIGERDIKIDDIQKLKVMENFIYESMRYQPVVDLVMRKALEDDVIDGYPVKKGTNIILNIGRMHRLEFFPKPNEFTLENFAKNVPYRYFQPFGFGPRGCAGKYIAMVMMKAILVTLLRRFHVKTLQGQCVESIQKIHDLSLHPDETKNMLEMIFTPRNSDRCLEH
Estrogen receptor (Homo sapiens), sequence (P03372 whole entry, looked up): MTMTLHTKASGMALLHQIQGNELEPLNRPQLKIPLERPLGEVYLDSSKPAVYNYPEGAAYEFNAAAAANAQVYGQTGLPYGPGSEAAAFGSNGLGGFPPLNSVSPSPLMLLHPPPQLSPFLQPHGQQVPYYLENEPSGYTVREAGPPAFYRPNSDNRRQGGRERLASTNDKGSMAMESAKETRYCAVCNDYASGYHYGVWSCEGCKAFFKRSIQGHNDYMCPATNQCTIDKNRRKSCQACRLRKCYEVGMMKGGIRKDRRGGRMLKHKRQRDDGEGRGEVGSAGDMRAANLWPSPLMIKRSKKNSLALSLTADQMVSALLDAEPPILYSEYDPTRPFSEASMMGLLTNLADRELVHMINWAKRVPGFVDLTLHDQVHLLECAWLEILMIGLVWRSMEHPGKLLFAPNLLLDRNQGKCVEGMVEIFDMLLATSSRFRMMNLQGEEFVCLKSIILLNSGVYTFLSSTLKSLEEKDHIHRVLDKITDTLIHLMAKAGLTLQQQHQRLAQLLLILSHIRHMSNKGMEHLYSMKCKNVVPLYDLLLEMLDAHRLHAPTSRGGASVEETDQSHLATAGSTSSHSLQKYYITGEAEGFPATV

For `CC(=O)O[C@H]1C[C@H](O[C@H]2[C@@H](O)C[C@H](O[C@H]3[C@@H](O)C[C@H](OC4CC[C@@]5(C)C(CC[C@@H]6[C@@H]5CC[C@]5(C)[C@@H](C7=CC(=O)OC7)[C@@H](O)C[C@]65O)C4)O[C@@H]3C)O[C@@H]2C)O[C@H](C)[C@H]1O[C@@H]1O[C@H](CO)[C@@H](O)[C@H](O)[C@H]1O` (some centres not stated), the compound was classed as inactive in assay [1], in assay [4], in [6], in assay [7], in assay [8] and in [9]. Further, the result in assay [10], in assay [11], in assay [12], in assay [13], in [14] and in assay [15] was inactive. In addition, the call in assay [24] and in assay [29] was inactive. Further, the Potency in assay [2] was 376 nM (active); in [3], 750 nM (active); in [5], 944 nM (active); in assay [16], 2.39 µM (active); in assay [17], 2.11 µM (active); in [18] it was 2.66 µM (active). Besides, the Potency is 2.66 µM (active) in [19], 601 nM (active) in assay [20], 4.25 µM (active) in [21] and 379 nM (active) in assay [25]. Further, the Potency entry in assay [22], in assay [23], in assay [26], in assay [27], in [28] and in assay [30] was “inactive” throughout.
For `COc1ccc2cc(S(=O)(=O)N[C@H](CC(=O)N[C@H](Cc3ccc(CN4[C@H](C)CCC[C@@H]4C)cc3)C(=O)N(C)C(C)C)c3ccc4c(c3)OCO4)ccc2c1`, the Potency entry in assay [31] is “inactive”.
With `Cc1cc(O)ccc1O`, the Potency in [32] was 71.8 µM (active). Besides, the Potency entry in [31] was “inactive”.
For `COc1cccc(-c2ccc(/C=C\CN3CCCCCC3)cc2Cl)c1`, the Potency in [32] is 31.6 µM (active). The Potency entry in [31] is “inactive”.
For `CCN(CC)CCNc1ccc(CNC=O)c2sc3ccc(OC)cc3c(=O)c12`, the Potency in assay [32] is 39.9 µM (active). Further, the Potency entry in assay [31] is “inactive”.
